The entries come from a sample that favours hits as a whole.
BLM helicase inh: inhibitors of human Bloom syndrome helicase BLM. recombinant BLM DNA unwinding, fluorescence dequenching. Potency, µM (series often up to 56.1 µM), hits mostly inhibitors. 350,000 compounds, 0.2% hits. AID 2528; note: nearly all actives have a fitted effect of over 35% in size
TDP1 block: inhibitors of human tyrosyl-DNA phosphodiesterase TDP1 | Q9NUW8 | recombinant TDP1, AlphaScreen DNA substrate cleavage | Potency, µM (top dose mostly 130 µM), hits mostly inhibitors | 350,000 compounds, 0.28% hits; note: nearly all actives have a fitted effect of over 40% in size
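Signal: AlphaScreen proximity between streptavidin donor and anti-FITC acceptor beads on intact substrate. Reaction: Tdp1 1 nM, substrate 15 nM final, 5 min RT after 15 min compound preincubation.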
RECQ1 inh-1: blocks DNA unwinding by human RECQ1 | P46063 | RECQ1 DNA unwinding, red fluorescence kinetic read | Potency, µM (series often up to 57.3 µM), most hits filed as inhibitors | 240,000 compounds, 0.54% hits | AID 2549; note: nearly all actives have a fitted effect of over 30% in size
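50 nM RECQ1T1 preincubated 15 min with compound in Tris pH 8.0 buffer with MgCl2, DTT, Tween-20 and 2.5 ug/ml poly(dI-dC); started with 200 nM TAMRA/BHQ-2 forked duplex and 2 mM ATP. Unwinding read as fluorescence (525/598 nm), two reads 2 h apart.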
JMJD2E inh: JMJD2E (human) inhibition; JMJD2E catalytic domain, FDH-coupled NADH fluorescence (FDH is formaldehyde dehydrogenase); Potency, µM (top dose mostly 57.1 µM), hits mostly inhibitors; 230,000 compounds, 1.6% hits; AID 2147; active = well fitted inhibition curve with a large enough effect, not every such curve was filed as active; inconclusive = small, poorly fitted or top-dose-only effect, or another doubt; inactive = no such curve, though single readings can be large or run the other way; note: nearly all actives have a fitted effect of over 50% in size
GCN5L2 inh-1: inhibitors of human GCN5L2 histone acetyltransferase. AID 504327. GCN5L2 HAT assay, ThioGlo1 CoA-SH fluorescence. Potency, µM (doses to about 58.9 µM), actives largely listed as inhibitors. 390,000 compounds, 0.21% hits
Target sequence (Q92830 whole entry, looked up): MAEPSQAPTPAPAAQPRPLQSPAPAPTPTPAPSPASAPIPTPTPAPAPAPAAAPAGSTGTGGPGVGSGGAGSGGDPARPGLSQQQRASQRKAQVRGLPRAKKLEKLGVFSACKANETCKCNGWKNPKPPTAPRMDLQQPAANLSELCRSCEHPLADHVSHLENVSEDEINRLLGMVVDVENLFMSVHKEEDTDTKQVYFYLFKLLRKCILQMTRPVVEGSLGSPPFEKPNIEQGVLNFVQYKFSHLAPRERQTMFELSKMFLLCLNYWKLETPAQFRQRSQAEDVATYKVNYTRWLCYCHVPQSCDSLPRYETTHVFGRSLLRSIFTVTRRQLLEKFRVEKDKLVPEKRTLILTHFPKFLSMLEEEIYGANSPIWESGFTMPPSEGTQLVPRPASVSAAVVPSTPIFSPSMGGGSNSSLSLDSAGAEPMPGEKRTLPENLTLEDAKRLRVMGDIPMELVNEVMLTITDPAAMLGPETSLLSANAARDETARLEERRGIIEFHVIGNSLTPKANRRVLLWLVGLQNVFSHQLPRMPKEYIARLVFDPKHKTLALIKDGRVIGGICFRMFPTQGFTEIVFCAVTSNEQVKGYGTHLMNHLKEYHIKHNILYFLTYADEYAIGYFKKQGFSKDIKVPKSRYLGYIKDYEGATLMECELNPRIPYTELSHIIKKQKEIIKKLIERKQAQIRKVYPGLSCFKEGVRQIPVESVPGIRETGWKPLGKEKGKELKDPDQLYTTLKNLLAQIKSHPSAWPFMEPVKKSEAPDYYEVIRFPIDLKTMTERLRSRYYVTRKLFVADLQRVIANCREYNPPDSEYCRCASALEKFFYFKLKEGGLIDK
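Enzyme at 20nM final was mixed with library compounds for 15 min at room temperature. Peptide H3(1-25) at 75uM, acetyl-CoA at 70uM and ThioGlo1 at 50uM were then added. Plates were read immediately and after 20 min (Ex340nm/Em540nm).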
APE1 inh: APE1 (human) endonuclease inhibition | P27695 | 350,000 compounds, 0.35% hits | Potency, µM (titrated, usually from 65.8 µM), most hits filed as inhibitors | recombinant APE1, TAMRA/BHQ-2 abasic DNA cleavage fluorescence | AID 2517; note: nearly all actives have a fitted effect of over 55% in size
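0.75 nM APE1 + cpd, 15 min RT; start w/ 50 nM TAMRA/BHQ-2 THF-abasic dsDNA; kinetic fluor 525/598 nm ×3 reads @60 s; Δ(read3−read1); normalized to DMSO and NSC13755 control wells.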
RECQ1 conf: confirmation of human RECQ1 helicase inhibitors; shares compounds with RECQ1 inh-1; RECQ1 helicase DNA unwinding, fluorescence; Potency, µM (titrated, usually from 229 µM), actives largely listed as inhibitors; 610 compounds, 28% hits; AID 2708; note: nearly all actives have a fitted effect of over 45% in size
RECQ1 ADP FP: ADP displacement flagged in RECQ1 inhibitor counter-screen. ADP fluorescence polarization displacement counterscreen. 530 compounds, 27% hits. AID 2711. shares compounds with RECQ1 inh-1. Potency, µM (series often up to 228 µM), actives largely listed as inhibitors; note: nearly all actives have a fitted effect of over 45% in size
RECQ1 inh-2: RECQ1 helicase inhibition confirmed, round 2 | shares compounds with RECQ1 inh-1 | recombinant RECQ1 DNA unwinding, red fluorescence | Potency, µM (titrated, usually from 119 µM), hits mostly inhibitors | 1,100 compounds, 15% hits; note: nearly all actives have a fitted effect of over 50% in size
GCN5L2 inh-2: confirmation of human GCN5L2 histone acetyltransferase inhibitors. shares compounds with GCN5L2 inh-1. Potency, µM, usual class: inhibitors. 140 compounds, 70% hits. GCN5L2 HAT, ThioGlo1 CoA fluorescence, 20 min
Hits are given with their value; – = inactive; ? = inconclusive; · = no result given; ! = not confirmed by another sample; [ ] = dose if it differs, or a comment. Unless noted, calls come from the whole dose curve; as a rule, active = well fitted curve in the direction sought with a large enough effect; inconclusive = small, poorly fitted or top-dose-only effect, or another doubt; inactive = no such curve, though single readings can be large; an effect the other way counts as inactive or inconclusive.

SMILES | BLM helicase inh | TDP1 block | RECQ1 inh-1 | JMJD2E inh | GCN5L2 inh-1 | APE1 inh | others
Nc1c(C(=O)N2CCCCC2)sc(=S)n1-c1ccccc1 | – | – | – | ? | ? | – | GCN5L2 inh-2=?
O=C(OCCN1C(=O)c2cccc3c(N4CCOCC4)ccc(c23)C1=O)c1cccc(Cl)c1 | – | – | – | – | ? | – | GCN5L2 inh-2=?
O=C(/C=C/c1ccco1)N(Cc1ccc(F)cc1)C1CCS(=O)(=O)C1 (stereo unspecified) | – | – | ? | – | – | – | RECQ1 inh-2=–
CSc1ccc(/C=N/n2nnnc2N)cc1 | – | – | – | ? | – | –
CC1CCCC(C)N1C(=O)C1CCCCC1 (stereo unspecified) | – | – | ? | – | – | –
Oc1ccc(Br)cc1/C=N/Nc1ncc(-c2ccccc2)cn1 | – | – | – | – | – | –
Cc1ccc(S(=O)(=O)N2[C@@H](c3ccc(Br)cc3)C(C(=O)O)=CC[C@H]2c2ccc(Cl)c(Cl)c2)cc1 | · | – | · | · | 28µM | – | GCN5L2 inh-2=13
O=C1ON=C(c2ccc(Cl)cc2)/C1=C/c1ccc(O)cc1 | – | – | – | ? | ? | – | GCN5L2 inh-2=26
O=C(Nc1cccc(S(=O)(=O)NC2=NCCC2)c1)c1cc(-c2ccco2)nc2ccccc12 | 10µM | · | 11µM | ? | 13µM | 7.9µM | RECQ1 conf=14µM;RECQ1 ADP FP=40µM;RECQ1 inh-2=?;GCN5L2 inh-2=?
Cc1csc2nc3cc(C(N)=O)ccc3c(=O)n12 | – | – | – | ? | – | –
CCOC(=O)Cc1csc(NC(=O)CSc2nnnn2-c2ccc(C)c(C)c2)n1 | – | – | – | – | ? | – | GCN5L2 inh-2=?
CCCN(CCC)S(=O)(=O)c1ccc(C(=O)Nc2ccc(OCC(=O)N3CCOCC3)cc2)cc1 | – | – | – | – | – | – | RECQ1 conf=–;RECQ1 ADP FP=–
COc1ccc(C(=O)Nc2nc(-c3ccc([N+](=O)[O-])cc3)c(-c3ccc(OC)cc3)s2)cc1 | – | – | ? | – | – | – | RECQ1 inh-2=–
CC(C)=C1C(=O)NN(c2ccc(C)c(Cl)c2)C1=O | – | – | ? | – | – | – | RECQ1 inh-2=–
COc1ccc2c(c1)CCc1c(C(=O)N(C)c3ccccc3)noc1-2 | – | – | 4.5µM | – | – | – | RECQ1 conf=–;RECQ1 ADP FP=?;RECQ1 inh-2=–
CCCCC/C=C/C=C1/C(=O)C=C[C@@H]1C/C=C\CCCC(=O)O | – | 18µM! | 35µM! | – | ? | ? | RECQ1 inh-2=?
CCn1c2ccccc2c2nc3cc(S(=O)(=O)N4CCOCC4)ccc3nc21 | – | – | – | – | ? | – | GCN5L2 inh-2=?
CCN(CC)c1ccc(-c2nc(-c3ccco3)no2)cc1[N+](=O)[O-] | – | – | · | · | – | ·
COc1ccc(CN(C(=O)c2ccc(-c3ccccc3)[nH]2)C(C(=O)NCC2CCCO2)c2ccc(C)o2)cc1 (stereo unspecified) | – | – | 25µM | ? | – | – | RECQ1 inh-2=–
Cc1ccc2c(Sc3ccc(Cl)cc3)c(C(=O)N3CCC(C)CC3)[nH]c2c1 | – | – | · | · | – | ·
O=C(C1=NN(c2ccccc2)C2C(=O)N(c3ccccc3Cl)C(=O)C12)c1ccccc1 (stereo unspecified) | – | – | – | – | ? | – | GCN5L2 inh-2=?
Cc1nc(/N=C(\N)NC(=O)N2c3ccccc3Sc3ccccc32)nc2ccccc12 | – | – | – | – | – | – | RECQ1 conf=–;RECQ1 ADP FP=–
CC(C)(C)N1C(=O)[C@H]2[C@H]3[C@H](O)[C@H](O)C/C(=N/OC[C@@H](O)COCc4ccco4)[C@@H]3CC[C@@H]2C1=O | –[12.4 µM] | –[21 µM] | –[11.5 µM] | · | · | –[12.4 µM]
O=C(CSc1nc(-c2ccc(F)cc2)cs1)NC(=O)NCc1ccco1 | – | – | 35µM | – | – | – | RECQ1 inh-2=?
O=[N+]([O-])c1cc(S(=O)(=O)C(F)(F)F)ccc1N1CCN(c2ccccc2)CC1 | – | – | ? | – | – | – | RECQ1 inh-2=–
SMILES | BLM helicase inh | TDP1 block | RECQ1 inh-1 | JMJD2E inh | GCN5L2 inh-1 | APE1 inh | others
O=C(CSc1nc2ccccc2s1)Nc1ccc(Cl)c(C(=O)O)c1 | – | – | – | – | ? | –
Cc1ccc(NC(=O)Cc2cc(C(=O)O)c3ccccc3n2)c(C)c1 | – | – | – | – | – | – | RECQ1 conf=–;RECQ1 ADP FP=–
CC(=O)Oc1ccc2c(=O)c(Oc3ccccc3)coc2c1OC(C)=O | – | · | 3.55µM | 3.55µM | – | 2.24µM | RECQ1 inh-2=25.1µM
COc1cc([C@@H]2Oc3cc(C4Oc5cc(O)cc(O)c5C(=O)[C@H]4O)ccc3O[C@H]2CO)ccc1O (stereo partly specified) | · | · | · | · | – | –
COc1ccc(CNC(=O)CSc2nnc(C)c3c(C)n(-c4ccccc4)nc23)c(OC)c1 | – | – | · | · | – | ·
CCOC(=O)C1CCN(S(=O)(=O)c2ccc3c4c(cccc24)C(=O)N3CC)CC1 | · | – | · | · | ? | – | GCN5L2 inh-2=?
CCN(CC)C(=O)CC(c1ccc(OC)cc1)c1c(OC)cc(OC)c2c(-c3ccccc3)cc(=O)oc12 (stereo unspecified) | – | 18µM | 20µM | · | · | ? | RECQ1 inh-2=?
O=C(c1ccccc1)N1CCC(c2nc(-c3ccc(S(=O)(=O)N4CCOCC4)cc3)no2)CC1 | – | – | – | – | – | –
COc1ccc(NC(=O)CSc2nc(O)cc(=O)n2-c2ccccc2OC)cc1 | – | – | ? | – | – | – | RECQ1 inh-2=–
O=C(Nc1cccc(-c2nc3ccccc3[nH]2)c1)c1c(F)cccc1F | – | –[12.3 µM] | · | · | – | ·
O=C(Cn1nc(Cc2cccnc2)c2ccccc2c1=O)Nc1ccc(F)c(Cl)c1 | – | – | · | · | – | ·
CCOC(=O)NC1(NC2CCCCC2)Oc2ccccc2O1 | – | · | ? | – | – | ?
O=C1NC(=S)S/C1=C\C=C\c1ccc([N+](=O)[O-])o1 | – | · | 13µM | 20µM | – | 2.8µM | RECQ1 conf=?
Cc1cc(=O)c2c(O)c3c(O)cc(O)c4c5c(O)cc(O)c6c(O)c7c(=O)cc(C)c8c1c2c(c34)c(c65)c78 | 20µM | – | 0.56µM | · | 18µM | 3.2µM | RECQ1 conf=?;RECQ1 ADP FP=0.14µM
Cc1ccc(-c2nn(-c3cccc(F)c3)cc2CN2CCN(c3ccccn3)CC2)o1 | – | – | ? | ? | – | – | RECQ1 inh-2=?
COc1ccc(NS(=O)(=O)c2ccccc2C(=O)O)cc1 | · | – | · | · | · | ·
